# Measurements taken from ChEMBL document CHEMBL4296182, “CO-ADD screening of NIH NCI Diversity Set V”.
# For part of these data: Entries with a potency or affinity are not part of this list.
# How the values were obtained:
# Staphylococcus aureus = test: Antibacterial activity against Staphylococcus aureus MRSA ATCC 43300 (CO-ADD:GP_020); MIC in CAMBH media using NBS plates, by Resazurin F(560/590); type: functional; conditions: Concentration 20 uM, ASSAY_TEST Inhibition of Bacterial Growth, detection method Resazurin, Fluorescence (ex560/em590), MEDIA CAMHB, plate type 384well, CORNING #3640, time 18 hr
# Acinetobacter baumannii = test: Antibacterial activity against Acinetobacter baumannii ATCC 19606 (CO-ADD:GN_034); MIC in CAMBH media using NBS plates, by Resazurin F(560/590); type: functional; conditions: Concentration 20 uM, ASSAY_TEST Inhibition of Bacterial Growth, detection method Resazurin, Fluorescence (ex560/em590), MEDIA CAMHB, plate type 384well, CORNING #3640, time 18 hr
# Escherichia coli = test: Antibacterial activity against Escherichia coli ATCC 25922 (CO-ADD:GN_001); MIC in CAMBH media using NBS plates, by Resazurin F(560/590); type: functional; conditions: Concentration 20 uM, ASSAY_TEST Inhibition of Bacterial Growth, detection method Resazurin, Fluorescence (ex560/em590), MEDIA CAMHB, plate type 384well, CORNING #3640, time 18 hr
# Klebsiella pneumoniae = conditions: Concentration 20 uM; ASSAY_TEST Inhibition of Bacterial Growth; detection method Absorption (OD600); MEDIA CAMHB; plate type 384well; NBS; CORNING #3640; time 18 hr
# Candida albicans = conditions: 20 µM
# Cryptococcus neoformans = conditions: Concentration 20 uM; ASSAY_TEST Inhibition of Fungal Growth; detection method Resazurin; Absorption (OD600-OD570); plate type 384well; NBS; CORNING #3640
structure (smiles),measurement,setting,value
Cc1n[nH]c2nc(N)nn2c1=O,Inhibition,Staphylococcus aureus,-4.36%
same,Inhibition,Acinetobacter baumannii,-0.91%
same,Inhibition,Escherichia coli,10.78%
same,Inhibition,Klebsiella pneumoniae,-2.02%
same,Inhibition,Candida albicans,-3.85%
same,Inhibition,Cryptococcus neoformans,-10.19%
O=C(O)c1ccc(OCCOc2ccccc2)cc1,Inhibition,Staphylococcus aureus,-1.13%
same,Inhibition,Acinetobacter baumannii,-7.25%
same,Inhibition,Escherichia coli,7.53%
same,Inhibition,Klebsiella pneumoniae,15.54%
same,Inhibition,Candida albicans,7.45%
same,Inhibition,Cryptococcus neoformans,-11.92%
O=C(Cn1ccc(=O)[nH]c1=O)Nc1nccs1,Inhibition,Staphylococcus aureus,4.05%
same,Inhibition,Acinetobacter baumannii,-8.5%
same,Inhibition,Escherichia coli,10.86%
same,Inhibition,Klebsiella pneumoniae,12.12%
same,Inhibition,Candida albicans,0.84%
same,Inhibition,Cryptococcus neoformans,-10.28%
CCOC(=O)C1CC(C)=C(C)CC1C(=O)O (stereo not given),Inhibition,Staphylococcus aureus,-6.63%
same,Inhibition,Acinetobacter baumannii,13.31%
same,Inhibition,Escherichia coli,5.04%
same,Inhibition,Klebsiella pneumoniae,7.81%
same,Inhibition,Candida albicans,6.96%
same,Inhibition,Cryptococcus neoformans,-10.63%
O=C1c2cccc(Oc3ccccc3)c2C(=O)c2cccc(Oc3ccccc3)c21,Inhibition,Staphylococcus aureus,12.36%
same,Inhibition,Acinetobacter baumannii,6.18%
same,Inhibition,Escherichia coli,-1.53%
same,Inhibition,Klebsiella pneumoniae,10.6%
same,Inhibition,Candida albicans,2.19%
same,Inhibition,Cryptococcus neoformans,-5.27%
O=C(Nc1cccc2c1N(C(=O)c1ccco1)CCC2)c1ccco1,Inhibition,Staphylococcus aureus,23.38%
same,Inhibition,Acinetobacter baumannii,8.42%
same,Inhibition,Escherichia coli,4.6%
same,Inhibition,Klebsiella pneumoniae,13.8%
same,Inhibition,Candida albicans,-1.4%
same,Inhibition,Cryptococcus neoformans,-2.48%
C/C(=N\O)C1CC(CC(=O)O)C1(C)C (stereo not given),Inhibition,Staphylococcus aureus,-0.7%
same,Inhibition,Acinetobacter baumannii,-12.7%
same,Inhibition,Escherichia coli,4.91%
same,Inhibition,Klebsiella pneumoniae,2.97%
same,Inhibition,Candida albicans,2.15%
same,Inhibition,Cryptococcus neoformans,-5.7%
COc1ccc(N/C=C2\C(=O)CCc3c2oc2cc(Cl)c(O)c(Cl)c32)cc1,Inhibition,Staphylococcus aureus,7.05%
same,Inhibition,Acinetobacter baumannii,-14.01%
same,Inhibition,Escherichia coli,13.43%
same,Inhibition,Klebsiella pneumoniae,4.7%
same,Inhibition,Candida albicans,3.38%
same,Inhibition,Cryptococcus neoformans,-7.04%
c1ccc2sc(SCSc3nc4ccccc4s3)nc2c1,Inhibition,Staphylococcus aureus,-0.38%
same,Inhibition,Acinetobacter baumannii,-17.15%
same,Inhibition,Escherichia coli,3.51%
same,Inhibition,Klebsiella pneumoniae,4.08%
same,Inhibition,Candida albicans,12.5%
same,Inhibition,Cryptococcus neoformans,-13.87%
C(=C\c1ccc(/C=C/c2ccccc2)nn1)/c1ccccc1,Inhibition,Staphylococcus aureus,12.1%
same,Inhibition,Acinetobacter baumannii,11.6%
same,Inhibition,Escherichia coli,2.44%
same,Inhibition,Klebsiella pneumoniae,18.32%
same,Inhibition,Candida albicans,0.82%
same,Inhibition,Cryptococcus neoformans,-5.49%
CCC(C)(C)c1ccc(Oc2cccc(C(=O)O)c2)cc1,Inhibition,Staphylococcus aureus,-8.99%
same,Inhibition,Acinetobacter baumannii,14.6%
same,Inhibition,Escherichia coli,-8.34%
same,Inhibition,Klebsiella pneumoniae,17.33%
same,Inhibition,Candida albicans,8.87%
same,Inhibition,Cryptococcus neoformans,-6.24%
COc1cc(NC(C)=O)c2ncccc2c1Br,Inhibition,Staphylococcus aureus,8.44%
same,Inhibition,Acinetobacter baumannii,-11.34%
same,Inhibition,Escherichia coli,10.55%
same,Inhibition,Klebsiella pneumoniae,15.6%
same,Inhibition,Candida albicans,6.33%
same,Inhibition,Cryptococcus neoformans,-16.73%
O=C1c2ccccc2C(O)(c2ccccc2)N1c1ccncc1 (stereo not given),Inhibition,Staphylococcus aureus,8.72%
same,Inhibition,Acinetobacter baumannii,-12.43%
same,Inhibition,Escherichia coli,4.92%
same,Inhibition,Klebsiella pneumoniae,13.13%
same,Inhibition,Candida albicans,2.44%
same,Inhibition,Cryptococcus neoformans,-3.79%
CCOC(=O)/C=C/c1nc(O)c(C)c(C(=O)OCC)n1,Inhibition,Staphylococcus aureus,-2.98%
same,Inhibition,Acinetobacter baumannii,-11.68%
same,Inhibition,Escherichia coli,5.55%
same,Inhibition,Klebsiella pneumoniae,4.47%
same,Inhibition,Candida albicans,0.35%
same,Inhibition,Cryptococcus neoformans,-10.31%
O=C(NCc1ccco1)Nc1cccc([N+](=O)[O-])c1,Inhibition,Staphylococcus aureus,14.39%
same,Inhibition,Acinetobacter baumannii,8.34%
same,Inhibition,Escherichia coli,-1.12%
same,Inhibition,Klebsiella pneumoniae,10.94%
same,Inhibition,Candida albicans,3.5%
same,Inhibition,Cryptococcus neoformans,-10.49%
Cc1nc2ccnn2c(O)c1CCc1ccccc1,Inhibition,Staphylococcus aureus,8.7%
same,Inhibition,Acinetobacter baumannii,-8.36%
same,Inhibition,Escherichia coli,1.1%
same,Inhibition,Klebsiella pneumoniae,10.44%
same,Inhibition,Candida albicans,5.45%
same,Inhibition,Cryptococcus neoformans,-6.6%
N=C1OC(c2ccccc2)C(O)=C1O (stereo not given),Inhibition,Staphylococcus aureus,0.33%
same,Inhibition,Acinetobacter baumannii,-10.5%
same,Inhibition,Escherichia coli,6.34%
same,Inhibition,Klebsiella pneumoniae,8.48%
same,Inhibition,Candida albicans,7.04%
same,Inhibition,Cryptococcus neoformans,-2.61%
N=C(N)NC(=S)Nc1ccc(Cl)cc1,Inhibition,Staphylococcus aureus,29.08%
same,Inhibition,Acinetobacter baumannii,3.91%
same,Inhibition,Escherichia coli,19.57%
same,Inhibition,Klebsiella pneumoniae,9.15%
same,Inhibition,Candida albicans,20%
same,Inhibition,Cryptococcus neoformans,-7.26%
Cc1ccc(Nc2c(O)ncnc2O)cc1C,Inhibition,Staphylococcus aureus,-23.26%
same,Inhibition,Acinetobacter baumannii,-4.13%
same,Inhibition,Escherichia coli,-16.23%
same,Inhibition,Klebsiella pneumoniae,1.1%
same,Inhibition,Candida albicans,0.31%
same,Inhibition,Cryptococcus neoformans,16.78%
O=C(CCl)NC1(C(=O)O)CCCC1,Inhibition,Staphylococcus aureus,-0.81%
same,Inhibition,Acinetobacter baumannii,16.39%
same,Inhibition,Escherichia coli,-6.53%
same,Inhibition,Klebsiella pneumoniae,9.23%
same,Inhibition,Candida albicans,6.58%
same,Inhibition,Cryptococcus neoformans,-2.6%
COC(=O)CC1(C(=O)OC)Nc2cc(Cl)c(Cl)cc2S(=O)(=O)N1O (stereo not given),Inhibition,Staphylococcus aureus,8.27%
same,Inhibition,Acinetobacter baumannii,11.98%
same,Inhibition,Escherichia coli,7.08%
same,Inhibition,Klebsiella pneumoniae,10.44%
same,Inhibition,Candida albicans,3.58%
same,Inhibition,Cryptococcus neoformans,3.59%
CC1=C(c2ccccc2)C=NNCC1=O,Inhibition,Staphylococcus aureus,7.06%
same,Inhibition,Acinetobacter baumannii,-11.86%
same,Inhibition,Escherichia coli,19.62%
same,Inhibition,Klebsiella pneumoniae,15.54%
same,Inhibition,Candida albicans,3.87%
same,Inhibition,Cryptococcus neoformans,-8.22%
Cc1nc([N+](=O)[O-])cn1-c1nc2ccccn2c1[N+](=O)[O-],Inhibition,Staphylococcus aureus,12.97%
same,Inhibition,Acinetobacter baumannii,-5.05%
same,Inhibition,Escherichia coli,12.78%
same,Inhibition,Klebsiella pneumoniae,11.88%
same,Inhibition,Candida albicans,4.75%
same,Inhibition,Cryptococcus neoformans,-6.88%
CCOC(=O)Nc1cc2c(c(N)n1)N=C(c1ccccc1)CN2,Inhibition,Staphylococcus aureus,13.64%
same,Inhibition,Acinetobacter baumannii,2.33%
same,Inhibition,Escherichia coli,8.87%
same,Inhibition,Klebsiella pneumoniae,5.47%
same,Inhibition,Candida albicans,5.55%
same,Inhibition,Cryptococcus neoformans,-8.89%
COc1cc2c(cc1OC)[N+]([O-])=C(c1ccccc1)C2=O,Inhibition,Staphylococcus aureus,11.49%
same,Inhibition,Acinetobacter baumannii,-5.23%
same,Inhibition,Escherichia coli,9.41%
same,Inhibition,Klebsiella pneumoniae,-2.97%
same,Inhibition,Candida albicans,13.8%
same,Inhibition,Cryptococcus neoformans,-4.84%
